Measurements as given in publication PMC4552634, “A New Set of Chemical Starting Points with Plasmodium falciparum Transmission-Blocking Potential for Antimalarial Drug Discovery” (PLoS ONE, 2015).
Where two headings read alike, the source gives them in different places. Hit rate of the full screen: of about 13,000 compounds, about 3,200 (25%) showed an effect of 50% or more. The list shows a part of the results.

System: P. falciparum stage V gametocytes
Design: BacTiter-Glo ATP luminescence viability of purified stage V gametocytes in 384-well plates, per cent inhibition versus DMSO
Conditions: 48 h, 5 µM, inhibitor

COc1ccc2nccc(N(C)CC3(O)CCC(NCc4ccc5c(n4)NC(=O)CS5)CC3)c2n1 (centres unmarked) [TCMDC-134496]
% Inhibition: 10.91%

COc1ccc(C(=O)NCCCCN2CCC(c3ccc4c(c3OC)CCCC4)CC2)cc1-c1ccc(C(F)(F)F)cc1 [TCMDC-138700]
% Inhibition: -81.5%

Cc1ccc(C)c(C=CC(=O)NC2CCC(CN3CCC(c4c[nH]c5ccccc45)CC3)CC2)c1 (centres unmarked) [TCMDC-139904]
% Inhibition (% Inhibition): 66.94%

CN(C)CCCn1cc(C(=O)OC2CC3CCC(C2)N3C)c2cc(-c3ccccc3)ccc21 (centres unmarked) [TCMDC-139094]
% Inhibition: 100.6%

N=c1n(CCN2CCCCC2)c2ccccc2n1CC(O)c1ccc(Cl)c(Cl)c1 (centres unmarked) [TCMDC-124064]
% Inhibition: 91.16%

CCCNC(=O)C1Cc2c([nH]c3ccc(Br)cc23)C2(CCN(CCc3ccccc3)CC2)N1 (centres unmarked) [TCMDC-141184]
% Inhibition: 7.991%

CCOc1ccc2nc(C)cc(NN=Cc3ccccc3)c2c1 [TCMDC-142094]
% Inhibition: -27.91%

O=C(Nc1cccc(CN2CCN(C(=O)c3cccc(Cl)c3)CC2)c1)c1ccco1 [TCMDC-136322]
% Inhibition: -11.21%

CCc1cccc(NC(=O)/C=C/c2ccc3c(c2)CN(C)CC3)c1 [TCMDC-139241]
% Inhibition: 27.65%

Cc1ccc(/C=C/C(=O)NC2CCC(CN3CCC(c4c[nH]c5ccccc45)CC3)CC2)cc1C (centres unmarked) [TCMDC-139760]
% Inhibition (% Inhibition): 36.59%

Cc1nc(-c2ccc(-c3ccc(NC(=O)c4coc5ccc(N6CC(C)N(C)C(C)C6)cc45)cc3)c(C)c2)no1 (stereo not drawn) [TCMDC-141233]
% Inhibition: 92.65%

Cc1ccc(/C=C/C(=O)NC2CCC(CN3CCC(c4c[nH]c5ccccc45)CC3)CC2)cc1 (centres unmarked) [TCMDC-139717]
% Inhibition (% Inhibition): 80.48%

Cc1ccc(C)c(C=CC(=O)NC2CCC(CN3CCC(c4c[nH]c5ccccc45)CC3)CC2)c1 (centres unmarked) [TCMDC-139916]
% Inhibition (% Inhibition): -2.713%

CN1CC=C(c2c[nH]c3ccc(Br)cc23)CC1 [TCMDC-139098]
% Inhibition: -11.28%

O=C(c1cc2c(s1)-c1cccc(Cl)c1SC2)N1CCN(c2ccncc2)CC1 [TCMDC-133145]
% Inhibition: 30.1%

COc1cccc(C2(c3cccc(OC)c3)N=C(N)N(CCCc3ccccc3)C2=O)c1 [TCMDC-136492]
% Inhibition: -28.16%

O=C(NC1CC1)c1ccc2cc(C(=O)N3Cc4ccccc4C(c4ccccc4)C3)ccc2c1 (centres unmarked) [TCMDC-131863]
% Inhibition: 5.684%

COc1cc(Cc2cnc(N)nc2N)cc(OCCCCCC(=O)O)c1OC [TCMDC-137677]
% Inhibition: -23.13%

Cc1cc(C)c2oc(-c3cccc(NC(=O)c4ccc([N+](=O)[O-])o4)c3C)nc2c1 [TCMDC-123704]
% Inhibition: 43.1%

Cc1ccc(S(=O)(=O)N(CCCNCc2cccc(O)c2)c2ccccc2)cc1 [TCMDC-138022]
% Inhibition: 66.9%

Cc1ccoc1C(=O)Nc1cccc(-c2cccc(-c3nc4ccccc4[nH]3)c2)c1 [TCMDC-136834]
% Inhibition: -43.19%

NC(=O)NC(=O)C=Cc1ccco1 [TCMDC-131644]
% Inhibition: -0.9845%

N=C(N)c1cc(Cl)cc(NC(=O)Nc2cc(Cl)cc(C(=N)N)c2)c1 [TCMDC-124110]
% Inhibition: -2.183%

O=C(/C=C/c1ccc(Cl)c(Cl)c1)NCCCCCN1CCCN(C(=O)Nc2cc(F)cc(F)c2)CC1 [TCMDC-135751]
% Inhibition: -53.24%

ON=C1CCc2cc(-c3nc(-c4ccc(OCCN5CCCCC5)cc4)[nH]c3-c3ccncc3)ccc21 [TCMDC-141174]
% Inhibition: 1.604%

N#Cc1ccc(CN2CCC(Oc3ccc(NC(=O)c4cccs4)cc3)CC2)cc1 [TCMDC-133953]
% Inhibition: 32.19%

CN(Cc1cccc(O)c1)C1CCN(c2cc(NC(=O)c3ccc(F)cc3)ccn2)CC1 [TCMDC-134965]
% Inhibition: -26.89%

CN(C)CC(O)C(c1ccccc1)c1ccc(Cl)cc1 (stereo not drawn) [TCMDC-131413]
% Inhibition: 8.677%

O=C1O[C@H](c2ccccc2)[C@H](c2ccccc2)N(C(=O)OCc2ccccc2)[C@H]1Cc1ccccc1C1CCCC1 [TCMDC-137303]
% Inhibition: 5.453%

CC(C)c1ccc(CN2CCCCC(NC(=O)c3cc(-c4ccccc4F)cs3)C2)cc1 (stereo not drawn) [TCMDC-134462]
% Inhibition: -8.212%

Cc1ccc(/C=C/C(=O)NC2CCC(CN3CCC(c4c[nH]c5ccccc45)CC3)CC2)cc1 (centres unmarked) [TCMDC-139702]
% Inhibition (% Inhibition): 110%

CCOc1cc(C(=O)NC2CC(C)(C)NC(C)(C)C2)ccc1-c1cc2cc(Cl)c(Cl)cc2[nH]1 [TCMDC-139960]
% Inhibition: 72.27%

COc1cccc(CNC[C@@H](O)[C@H](Cc2ccccc2)NC(=O)c2cc(C(C)C)cc(N3CCCC3=O)c2)c1 [TCMDC-134130]
% Inhibition: 14.96%

COc1nc(NCC(C)C)nc(Oc2ccc(=O)n(Cc3ccccc3)n2)n1 [TCMDC-124913]
% Inhibition: 48.86%

CN(C)CCOc1cc(NC(=O)/C=C/c2cccc3ccccc23)ccc1I [TCMDC-139119]
% Inhibition: 42.15%

CC(=O)Nc1ccc(CN2CCC(CNC(=O)c3cc(-c4cccc(C(F)(F)F)c4)cs3)C2)cc1.O=C(O)C(F)(F)F (stereo not drawn) [TCMDC-134456]
% Inhibition: 0.3319%

COc1ccc(-c2ccc(NC(=O)c3ccc(C#N)cc3)cc2)cc1CNC(C)C [TCMDC-132518]
% Inhibition: 25.16%

Cc1nc2c(c(C)nn2C(C)(C)C)c(C)c1CCC(=O)Nc1ccc(CN2CCCC2)cc1 [TCMDC-124397]
% Inhibition: -7.615%

COc1ccc(NC(=O)/C=C/c2ccccc2Cl)cc1OCCN1CCC(N2CCCCC2)CC1 [TCMDC-140698]
% Inhibition: -6.505%

c1cc(CN2CCC(CCN3CCCCC3)CC2)cc(-c2csc(-c3nc4ccccc4[nH]3)c2)c1 [TCMDC-133919]
% Inhibition: 95.43%

Cc1nc(-c2ccc3c(c2)CCN(CCC2CCC(NC(=O)c4cc5cccc(Cl)c5[nH]4)CC2)CC3)no1 (centres unmarked) [TCMDC-140071]
% Inhibition: -33.37%
